Laboratory results from paper PMC4336329 (PLoS ONE, 2015).
Screen size: about 310,000 compounds; about 2,200 (0.71%) showed an effect of 50% or more. The effect is printed as a negative number. The sample as a whole holds a higher share of strong results than the screen did.

Each compound was assayed against human ether-à-go-go-related gene (hERG) potassium channel (human, UniProt Q12809) (assay: primary screen, population patch clamp on CHO cells stably expressing hERG; higher = less effect of the substance).
Chain of human ether-à-go-go-related gene (hERG) potassium channel (Q12809 whole entry, looked up): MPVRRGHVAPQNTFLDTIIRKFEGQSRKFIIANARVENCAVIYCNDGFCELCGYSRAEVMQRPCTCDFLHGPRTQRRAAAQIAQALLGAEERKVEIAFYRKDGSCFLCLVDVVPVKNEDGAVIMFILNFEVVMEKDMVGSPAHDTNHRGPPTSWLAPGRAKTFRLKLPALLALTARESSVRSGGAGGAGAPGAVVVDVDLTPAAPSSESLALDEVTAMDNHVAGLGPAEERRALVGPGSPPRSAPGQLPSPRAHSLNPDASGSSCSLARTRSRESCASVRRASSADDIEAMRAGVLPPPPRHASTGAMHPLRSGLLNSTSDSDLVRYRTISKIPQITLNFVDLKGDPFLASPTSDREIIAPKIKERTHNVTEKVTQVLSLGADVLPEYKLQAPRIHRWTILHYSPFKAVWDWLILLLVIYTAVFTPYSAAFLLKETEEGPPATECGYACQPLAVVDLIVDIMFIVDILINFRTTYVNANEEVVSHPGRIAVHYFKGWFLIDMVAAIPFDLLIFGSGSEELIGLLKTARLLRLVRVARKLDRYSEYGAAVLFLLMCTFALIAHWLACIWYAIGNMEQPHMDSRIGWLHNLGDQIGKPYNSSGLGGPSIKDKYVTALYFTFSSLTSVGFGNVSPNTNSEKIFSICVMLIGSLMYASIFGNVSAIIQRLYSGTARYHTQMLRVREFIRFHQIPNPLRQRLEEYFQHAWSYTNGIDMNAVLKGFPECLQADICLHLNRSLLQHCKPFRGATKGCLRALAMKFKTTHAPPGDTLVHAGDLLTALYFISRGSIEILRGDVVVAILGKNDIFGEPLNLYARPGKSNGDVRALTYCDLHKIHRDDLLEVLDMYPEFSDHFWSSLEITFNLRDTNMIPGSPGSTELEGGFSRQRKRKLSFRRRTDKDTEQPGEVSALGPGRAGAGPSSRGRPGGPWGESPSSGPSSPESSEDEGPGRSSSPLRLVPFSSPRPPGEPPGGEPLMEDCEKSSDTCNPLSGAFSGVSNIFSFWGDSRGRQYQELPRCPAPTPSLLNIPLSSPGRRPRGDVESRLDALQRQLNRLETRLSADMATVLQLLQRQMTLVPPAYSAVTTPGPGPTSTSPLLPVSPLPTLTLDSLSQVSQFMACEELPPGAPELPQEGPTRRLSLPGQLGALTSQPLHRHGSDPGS

Compound	hERG current change (%, negative = inhibition) at 1uM
O=C(CSc1ccc(F)cc1)Nc1ccc(Br)cc1	13.9%
CCOc1ccc(NC(=O)CN2CCN(CC(=O)Nc3cc(OC)cc(OC)c3)CC2)cc1	-71.3%
O=C(CSc1ccc2nnc(-c3ccccc3)n2n1)NCc1ccco1	-65.8%
COc1cc(/C=N/NC(=O)c2ccc3nc[nH]c3c2)cc(OC)c1OC	10.6%
COC(=O)c1cc(S(=O)(=O)NCC2CCN(Cc3cccc(F)c3)CC2)c[nH]1	2.87%
NC(=O)Cn1cnc2nc3n(c2c1=O)CCC3	-2.24%
O=C(Nc1ccccc1N1CCN(C(=O)c2ccccc2)CC1)c1ccccc1Cl	-29.8%
Cc1cnc(C(=O)NNC(=O)c2ccc(Br)cc2)cn1	2.55%
COc1cccc(NC(=O)CN(C)C(=O)c2ccc(NC3CC3)c([N+](=O)[O-])c2)c1	-40.8%
CCCc1[nH]n(-c2nc3ccccc3s2)c(=O)c1C=NCCCOC	-9.11%
CCOc1ccc(NC(=O)CN(C)C(=O)CSCc2ccc(C)cc2)cc1OCC	-1.27%
CC1=CC2=NC(=O)CC(C)(C(=O)N(CC(=O)NC(C)(C)C)Cc3cccs3)N2C=C1 (centres unmarked)	-2.79%
Cl.c1ccc(N2CCN(c3nc(NCc4ccco4)c4ccccc4n3)CC2)cc1	-9.89%
N=c1c(S(=O)(=O)c2ccc(Cl)cc2)cc2c(=O)n3ccccc3nc2n1CC1CCCO1 (centres unmarked)	6.52%
CC1CCN(CCCn2c(=S)[nH]c3ccccc3c2=O)CC1	-13.5%
O=C(c1ccc2c(c1)OCO2)C1CCCN(Cc2cn[nH]c2-c2cccc(F)c2)C1 (centres unmarked)	-42.7%
CN(C)S(=O)(=O)c1ccc(C(=O)NCc2ccccn2)cc1	14.5%
CCOC(=O)/C(C(C)=O)=C1\OC(=O)c2ccccc21	8.9%
O=C(Nc1cc(C(=O)N2CCCC2)ccc1N1CCCC1)c1ccccc1	-83.5%
O=C(OCCN(CCOC(=O)c1ccncc1)S(=O)(=O)c1cccs1)c1ccncc1	-51.5%
CCCc1ccc(-c2c(C)sc(N)c2C#N)cc1	16.9%

Compound	hERG current change (%, negative = inhibition) at 1uM
O=C(COc1ccc(-n2ccnc2)cc1)Nc1cccc(Cl)c1	-3.13%
Cc1cc(C)n2nc(-c3cnn(C)c3C(F)(F)F)cc2n1	1.96%
CSc1nc2ccccc2cc1/C=C(\C#N)c1ccccc1	9.25%
CC1CCCCN1C(=O)Nc1cccc(C(F)(F)F)c1 (centres unmarked)	9.57%
O=C(CN1CCN(Cc2ccc(Cl)cc2)C1=O)NCCCN1CCOCC1	4.56%
O=C(Nc1ccc(Nc2ccccc2)cc1)C(Cl)(Cl)Cl	7.95%
CCc1cccc2c(C=C(C#N)C#N)cn(CC(=O)N3CCCC3)c12	2.04%
CCOc1ccc(N2CC(C(=O)N3CCc4ccccc43)CC2=O)cc1 (centres unmarked)	-8.82%
Cc1ccccc1OCCC(=O)Nc1ccc(S(=O)(=O)N(C)C2CCN(C)CC2)cc1	20.4%
COc1ccc(/C=C(\NC(=O)c2ccc(Cl)cc2)C(=O)NCCCn2ccnc2)cc1OC	9.45%
O=C(Nc1ccccc1N1CCCC1)c1ccccc1F	6.48%
Cc1ccc(Cl)cc1N1CCN(S(=O)(=O)c2cnc[nH]2)CC1	1.64%
CC(=O)c1ccc(NS(=O)(=O)c2ccc3c(c2)N(C)CCO3)cc1	1.5%
COc1ccc(C(=O)N2CCN=C2SCc2cccnc2)cc1OC	9.25%
CCC1CCCCN1C(=O)Nc1cc(Cl)ccc1OC (centres unmarked)	15.2%
COc1cc(/C=N/NC(=O)c2ccc(N(C)S(=O)(=O)c3ccccc3)cc2)cc(OC)c1OC	10.6%
CCN(CC)CCNCc1cc(Br)ccc1OCC(=O)NCc1ccccc1.Cl	-54.6%
Cc1ccc(NC(=O)CCN2CCN(C/C=C/c3ccccc3)CC2)cc1C.Cl	-53.2%
O=C(Nc1c(-c2ccc(F)cc2)nc2ccccn12)c1ccc(F)cc1	-4.64%
CC(C)=CCCC(C)CN1CCC(n2nccc2NC(=O)C2CCCC2)CC1 (centres unmarked)	-50.3%
Cl.Nc1nc(N2CCCCC2)nc2ccccc12	-15.9%

Compound	hERG current change (%, negative = inhibition) at 1uM
CSCCC(NC(=O)c1cc(C(C)(C)C)oc1C)C(=O)O (centres unmarked)	15.6%
CN(Cc1ccccc1)C(=O)CN1C(=O)NC(C)(c2ccc(Cl)cc2)C1=O (centres unmarked)	12.8%
COc1ccc(CC2(CO)CCN(C(=O)NCc3ccccc3)CC2)cc1	10.4%
CCCCCn1c(NC(=O)c2ccco2)c(C(=O)OCC)c2nc3ccccc3nc21	-73.9%
COc1cc(NC(=S)NCc2cccnc2)cc(OC)c1	15.1%
Cc1ccc(S(=O)(=O)N[C@@H](CC(C)C)C(=O)NCc2ccco2)cc1	3.58%
CCC(C)N1C(=O)CCC1C(=O)N1CCN(c2ccccc2F)CC1 (centres unmarked)	17%
Cc1ccc(S(=O)(=O)Nc2ccc3c(c2)nc(CCN2CCCCC2)n3C)cc1	-29.7%
CCCNc1cc(C)oc(=O)c1C(=O)CC	18.4%
CC(C)CN1C2CCCC1CC(NC(=O)c1ccc([N+](=O)[O-])cc1)C2 (centres unmarked)	-70.1%
COc1ccc(Nc2nc(N)nc(CN(C)C3CCCCC3)n2)cc1	-17.9%
Cc1cccc(C)c1NC(=O)CN1CCN(CC(=O)c2cc(C)n(C3CC3)c2C)CC1	-0.73%
CC1C(=O)CC(c2ccc([N+](=O)[O-])cc2)NC1c1ccc([N+](=O)[O-])cc1.Cl (centres unmarked)	-51%
O=C(CCN1CCOCC1)Nc1ccc2c(c1)CCC2	3.78%
Cc1nc2ccccc2c(=O)n1NC(=O)/C=C/c1ccccc1	-0.535%
CCN1CCN(c2ccc(S(=O)(=O)N3CCOCC3)cc2NC(=O)/C=C/c2ccc(C)cc2)CC1	-4.67%
CCCCc1nn(-c2cc(Cl)ccc2OC)c2c1C(=O)CCC2	12.2%
CCN(CC)CC(=O)NN=C(c1ccccc1)c1ccccc1	-78.2%
COc1cc(O)c(C(CCN2CCCC2)c2ccc3c(c2)OCO3)c(OC)c1 (centres unmarked)	-41.5%
OCC1(Cc2ccc(F)cc2F)CCCN(Cc2ccc(Cl)cc2)C1 (centres unmarked)	-15%
OCCC1CN(Cc2ccc(F)cc2)CCN1CCCc1ccccc1 (centres unmarked)	-55%

Compound	hERG current change (%, negative = inhibition) at 1uM
CN1CCN(C(=O)/C(=C/c2ccc(F)cc2)c2ccsc2)CC1.Cl	-52.8%
CC(C)Oc1ccc(CCC(=O)N/N=C/c2ccc3c(c2)OCO3)cc1	16.1%
CC(N=C1NS(=O)(=O)c2ccccc21)C(=O)OCC(=O)N(C)C1CCS(=O)(=O)C1 (centres unmarked)	-1.85%
O=C(c1ccco1)N1CCN(c2cccc(Cl)c2)CC1	9.98%
Cn1cc(CN2CCc3c([nH]c4ccccc34)C2C(C)(C)C)cn1 (centres unmarked)	-3.25%
N=c1c(C(=O)NCC2CCCO2)cc2c(=O)n3ccccc3nc2n1Cc1ccco1 (centres unmarked)	-83.1%
COc1ccc(N(C(=O)/C=C/c2ccccc2)C2=CC3CCC(C2)N3C)cc1.Cl (centres unmarked)	-70.3%
S=C1NC(c2ccccc2)N2C(=S)NC(c3ccccc3)N12 (centres unmarked)	3.38%
C/C(N)=C(\C#N)C(=O)NCc1ccccn1	10.9%
CCOc1ccc(CN2CCN(CC3CC3)CC2CCO)cc1 (centres unmarked)	-20.7%
CS(=O)(=O)N(CC(=O)N1CCN(Cc2ccccc2)CC1)c1cccc([N+](=O)[O-])c1	-73.1%
CCOC(=O)c1ccc(NC(=S)N(CCCN2CCCC(C)C2)Cc2ccco2)cc1 (centres unmarked)	-42.8%
O=C(Cc1ccc(Cl)c(Cl)c1)Nc1ccc2[nH]c(=O)[nH]c2c1	4.75%
COc1ccc(CCN(C)CC(O)c2ccccc2)cc1OC.O=C(O)C(=O)O (centres unmarked)	1.76%
COc1ccc(CN2CCC(CO)(Cc3cccc(C(F)(F)F)c3)CC2)cc1Cn1cccn1	-35.3%
OCCC1CN(Cc2ccc(Oc3ncccn3)cc2)CCN1Cc1ccc(F)c(F)c1 (centres unmarked)	8.89%
O=C(Cc1c(F)c(F)c(F)c(F)c1F)Nc1nc(-c2ccccc2)cs1	9.84%
C/C(=N\NC(=O)CN1CCN(Cc2ccccc2)CC1)c1ccncc1	-3.1%
Cc1cc(C)nc(SCc2nnc(SCC(N)=O)n2Cc2ccco2)n1	-3.7%
Cc1cccc(N(CC(O)CN(C)C)S(=O)(=O)c2ccccc2)c1.Cl (centres unmarked)	-50.1%
